{
  "source": "PubChem BioAssay (EPA / NIEHS)",
  "note": "Where “and” joins values, the source holds several entries; their conditions need not be identical. Identical values can stand only once. Records with an inconclusive call do not appear. Where a structure was tested more than once in an assay, its records may differ in their call. Calls of active or inactive are those of the source. How the source made its calls, unless noted: active means hit-call score of the fitted dose curve at least 0.9, where 1 is the maximum; inconclusive means response in the unintended direction; inactive means score below 0.9.",
  "data": [
    {"test_system": "not listed separately", "assay": "CCTE_Shafer_MEA_dev_per_network_spike_spike_number_mean: CCTE's Neural Network Formation Assay for Mean Number of Spikes in a Network Spike, Shafer Lab (AID 2284053; active means hit-call score of the fitted dose curve at least 0.9, where 1 is the maximum; inactive means score below 0.9;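 on AC50: fitted as decrease in spikes per network spike relative to DMSO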)", "procedure,_shortened": "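First, rat cortical cells (1.5 x 10^5/well) were seeded onto MEA wells; second, dosing began at plating and was refreshed on DIV 5 and 9; finally, network-spike spike counts across DIV 5–12 were summarized as AUC.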", "values": [
      {"compound": "O=S(=O)(O)C(F)(F)C(F)(F)C(F)(F)C(F)(F)C(F)(F)C(F)(F)F", "outcome": "inactive"},
      {"compound": "ClC1=C(Cl)[C@]2(Cl)[C@@H]3[C@@H]4C[C@@H]([C@H]5O[C@@H]45)[C@@H]3[C@@]1(Cl)C2(Cl)Cl", "outcome": "inactive"},
      {"compound": "Clc1ccc(C(c2ccccc2Cl)C(Cl)(Cl)Cl)cc1", "note": "(configuration not stated)", "AC50": "0.215 µM (active)"},
      {"compound": "COc1ccc(O)c(C(C)(C)C)c1", "outcome": "inactive"},
      {"compound": "Oc1ccc(C(c2ccc(O)cc2)(C(F)(F)F)C(F)(F)F)cc1", "outcome": "inactive"},
      {"compound": "O=S(=O)(O)C(F)(F)C(F)(F)C(F)(F)C(F)(F)F", "AC50": "14.2 µM (active)", "outcome": "inactive"},
      {"compound": "ClC1=C(Cl)[C@]2(Cl)[C@@H]3[C@H]4C[C@H]([C@@H]5O[C@H]45)[C@@H]3[C@@]1(Cl)C2(Cl)Cl", "outcome": "inactive"},
      {"compound": "ClC1=C(Cl)[C@]2(Cl)[C@@H]3[C@@H](Cl)[C@H]4O[C@H]4[C@@H]3C1(Cl)C2(Cl)Cl", "AC50": "27.1 µM (active)"},
      {"compound": "NS(=O)(=O)C(F)(F)C(F)(F)C(F)(F)C(F)(F)C(F)(F)C(F)(F)C(F)(F)C(F)(F)F", "AC50": "15 µM (active)", "outcome": "inactive"},
      {"compound": "c1cc2ccc3cccc4ccc(c1)c2c34", "outcome": "inactive"},
      {"compound": "CO/C=C(/C(=O)OC)c1ccccc1COc1cccc(C(F)(F)F)n1", "AC50": "218 nM (active) and 739 nM (active)"},
      {"compound": "ClC(Cl)=C(c1ccc(Cl)cc1)c1ccc(Cl)cc1", "AC50": "3.63 µM (active)"},
      {"compound": "CCC(C)(c1ccc(O)cc1)c1ccc(O)cc1", "outcome": "inactive"},
      {"compound": "O=C(O)C(F)(F)C(F)(F)C(F)(F)C(F)(F)C(F)(F)C(F)(F)C(F)(F)C(F)(F)F", "outcome": "inactive"},
      {"compound": "C=CC(N)=O", "outcome": "inactive"},
      {"compound": "O=C(O)C(F)(F)C(F)(F)C(F)(F)C(F)(F)C(F)(F)F", "outcome": "inactive"},
      {"compound": "CCOP(=S)(OCC)SCSC(C)(C)C", "AC50": "23.4 µM (active) and 17.1 µM (active)"}
    ]},
    {"test_system": "DIO3 (gene 1735)", "assay": "CCTE_GLTED_hDIO3: CCTE's human Deiodinase 3 (DIO3) Inhibition Assay, Great Lakes Toxicology and Ecology Division (GLTED) Lab (AID 2284055);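 further: potency is for inhibition seen as loss of released iodide signal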", "procedure,_shortened": "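Steps: incubate adenovirus-produced hDIO3 with chemical for 3 hours; detect freed iodide via cerium-arsenic Sandell-Kolthoff colorimetry; compare with DMSO baseline.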", "values": [
      {"compound": "CC#Cc1cc(C)nc(Nc2ccccc2)n1", "AC50": "3.73 µM (active)"},
      {"compound": "Oc1ccc(C(c2ccc(O)cc2)(C(F)(F)F)C(F)(F)F)cc1", "AC50": "136 µM (active)"},
      {"compound": "CCCCCCCCCC[N+](C)(C)CCCCCCCCCC", "AC50": "3.56 µM (active)"},
      {"compound": "O=C(O)C(F)(F)C(F)(F)C(F)(F)C(F)(F)C(F)(F)C(F)(F)C(F)(F)C(F)(F)C(F)(F)F", "AC50": "89.4 µM (active) and 74.2 µM (active)"},
      {"compound": "Clc1ccc(C(Cl)(Cl)Cl)cc1", "AC50": "73.1 µM (active)"},
      {"compound": "CCCCCCCCCc1ccc(O)cc1", "AC50": "17.4 µM (active)"}
    ]},
    {"test_system": "not listed separately", "assay": "CCTE_Shafer_MEA_dev_LDH: CCTE's Lactate Dehydrogenase Assay for Cytotoxicity in the Neural Network Formation Assay, Shafer Lab (AID 2284068);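 further: exposure for twelve days from plating with re-dosing on DIV 5 and 9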", "procedure,_shortened": "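Developing rat cortical networks on MEA plates are exposed to compound for 12 days from plating. LDH activity is measured spectrophotometrically, with DMSO as baseline.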", "values": [
      {"compound": "O=S(=O)(O)C(F)(F)C(F)(F)C(F)(F)C(F)(F)C(F)(F)C(F)(F)F", "outcome": "inactive"},
      {"compound": "ClC1=C(Cl)[C@]2(Cl)[C@@H]3[C@@H]4C[C@@H]([C@H]5O[C@@H]45)[C@@H]3[C@@]1(Cl)C2(Cl)Cl", "AC50": "11.3 µM (active)"},
      {"compound": "Clc1ccc(C(c2ccccc2Cl)C(Cl)(Cl)Cl)cc1", "note": "(configuration not stated)", "AC50": "2.38 µM (active)"},
      {"compound": "COc1ccc(O)c(C(C)(C)C)c1", "outcome": "inactive"},
      {"compound": "Oc1ccc(C(c2ccc(O)cc2)(C(F)(F)F)C(F)(F)F)cc1", "AC50": "10 µM (active) and 13.1 µM (active)"},
      {"compound": "O=S(=O)(O)C(F)(F)C(F)(F)C(F)(F)C(F)(F)F", "outcome": "inactive"},
      {"compound": "ClC1=C(Cl)[C@]2(Cl)[C@@H]3[C@H]4C[C@H]([C@@H]5O[C@H]45)[C@@H]3[C@@]1(Cl)C2(Cl)Cl", "outcome": "inactive"},
      {"compound": "ClC1=C(Cl)[C@]2(Cl)[C@@H]3[C@@H](Cl)[C@H]4O[C@H]4[C@@H]3C1(Cl)C2(Cl)Cl", "AC50": "22.5 µM (active)"},
      {"compound": "NS(=O)(=O)C(F)(F)C(F)(F)C(F)(F)C(F)(F)C(F)(F)C(F)(F)C(F)(F)C(F)(F)F", "AC50": "27.6 µM (active) and 23.6 µM (active)"},
      {"compound": "c1cc2ccc3cccc4ccc(c1)c2c34", "outcome": "inactive"},
      {"compound": "CO/C=C(/C(=O)OC)c1ccccc1COc1cccc(C(F)(F)F)n1", "AC50": "122 nM (active) and 665 nM (active)"},
      {"compound": "ClC(Cl)=C(c1ccc(Cl)cc1)c1ccc(Cl)cc1", "AC50": "5.14 µM (active)"},
      {"compound": "O=C(O)C(F)(F)C(F)(F)C(F)(F)C(F)(F)C(F)(F)C(F)(F)C(F)(F)C(F)(F)F", "outcome": "inactive"},
      {"compound": "C=CC(N)=O", "outcome": "inactive"},
      {"compound": "O=C(O)C(F)(F)C(F)(F)C(F)(F)C(F)(F)C(F)(F)F", "outcome": "inactive"},
      {"compound": "CCOP(=S)(OCC)SCSC(C)(C)C", "AC50": "15.1 µM (active) and 29.5 µM (active)"}
    ]},
    {"test_system": "not listed separately", "assay": "CCTE_Shafer_MEA_acute_AB: CCTE's Alamar Blue Assay for Cytotoxicity in the Neural Acute Assay, Shafer Lab (AID 2284069);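 further: active compounds lower the viability signal compared with DMSO wells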", "procedure,_shortened": "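Cytotoxicity endpoint for acute MEA exposures of primary rat cortical neurons on day 13 or 15. Resazurin reduction is read fluorescently at 544/590 nm, with DMSO as the negative-control baseline.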", "values": [
      {"compound": "ClC1=C(Cl)[C@]2(Cl)[C@@H]3[C@@H]4C[C@@H]([C@H]5O[C@@H]45)[C@@H]3[C@@]1(Cl)C2(Cl)Cl", "outcome": "inactive"},
      {"compound": "CC#Cc1cc(C)nc(Nc2ccccc2)n1", "outcome": "inactive"},
      {"compound": "O=C(NC(=O)c1c(F)cccc1F)Nc1cc(Cl)c(OC(F)(F)C(F)F)c(Cl)c1", "outcome": "inactive"},
      {"compound": "COc1ccc(O)c(C(C)(C)C)c1", "outcome": "inactive"},
      {"compound": "CC(c1ccc(O)cc1)(c1ccc(O)cc1)c1ccc(O)cc1", "outcome": "inactive"},
      {"compound": "Oc1ccc(C(c2ccc(O)cc2)(C(F)(F)F)C(F)(F)F)cc1", "outcome": "inactive"},
      {"compound": "CCSC(=O)N(CC)C1CCCCC1", "outcome": "inactive"},
      {"compound": "ClC1=C(Cl)[C@]2(Cl)[C@@H]3[C@H]4C[C@H]([C@@H]5O[C@H]45)[C@@H]3[C@@]1(Cl)C2(Cl)Cl", "outcome": "inactive"},
      {"compound": "ClC1=C(Cl)[C@]2(Cl)[C@@H]3[C@@H](Cl)[C@H]4O[C@H]4[C@@H]3C1(Cl)C2(Cl)Cl", "outcome": "inactive"},
      {"compound": "CCCN(CCC)N=O", "outcome": "inactive"},
      {"compound": "CCCCCCCCCC[N+](C)(C)CCCCCCCCCC", "AC50": "20 µM (active)"},
      {"compound": "COS(=O)(=O)OC", "outcome": "inactive"},
      {"compound": "CN(C)CCO", "outcome": "inactive"},
      {"compound": "Clc1ccc(C(Cl)(Cl)Cl)cc1", "outcome": "inactive"},
      {"compound": "CO/C=C(/C(=O)OC)c1ccccc1COc1cccc(C(F)(F)F)n1", "outcome": "inactive"},
      {"compound": "ClC(Cl)=C(c1ccc(Cl)cc1)c1ccc(Cl)cc1", "outcome": "inactive"},
      {"compound": "CCC(C)(c1ccc(O)cc1)c1ccc(O)cc1", "outcome": "inactive"},
      {"compound": "CCCCCCCCCc1ccc(O)cc1", "outcome": "inactive"},
      {"compound": "C=CC(N)=O", "outcome": "inactive"},
      {"compound": "CCC(C)(CC)c1cc(NC(=O)c2c(OC)cccc2OC)on1", "outcome": "inactive"},
      {"compound": "O=C(O)C(F)(F)C(F)(F)C(F)(F)C(F)(F)C(F)(F)F", "outcome": "inactive"}
    ]}
  ]
}
